Laboratory results published in PubChem BioAssay (NCI).
Compounds without any hit were thinned out: in the full panel of roughly 83,000, 20% have a hit.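 Negative percent growth values reflect cell death: -40 means 40% of the cells present at the start died, and -100 means all died.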 Values without a mark were called inactive. Calls of active or inactive are those of the source. How the source made its calls: active means growth percent below 10; inactive means the rest.

What was measured:
Assay in all cases: NCI-60 one-dose screen, 48 h (100 = growth as untreated, 0 = no growth, -100 = all killed)
RPMI-8226 leukemia = details: 10 µM
OVCAR-8 ovarian = details: 10 µM unless noted
OVCAR-5 ovarian = details: 10 µM unless noted
OVCAR-4 ovarian = details: 10 µM unless noted
SK-OV-3 ovarian = details: 10 µM
IGROV1 ovarian = details: 10 µM unless noted
OVCAR-3 ovarian = details: 10 µM unless noted
HS 578T breast = details: 10 µM unless noted
NCI/ADR-RES ovarian = details: 10 µM unless noted
T-47D breast = details: 10 µM
BT-549 breast = details: 10 µM unless noted
MDA-MB-435 melanoma = details: 10 µM unless noted
SW-620 colon = details: 10 µM unless noted
MCF7 breast = details: 10 µM unless noted
HCT-116 colon = details: 10 µM unless noted
KM12 colon = details: 10 µM unless noted
HCC-2998 colon = details: 10 µM unless noted

## CN1CCC(OC2c3ccccc3CCc3ccccc32)CC1
RPMI-8226 leukemia
  growth: 88%
OVCAR-8 ovarian
  growth: 97.6%
OVCAR-5 ovarian
  growth: 95.3%
OVCAR-4 ovarian
  growth: 94.4%
SK-OV-3 ovarian
  growth: 96%
IGROV1 ovarian
  growth: 109%
OVCAR-3 ovarian
  growth: 106%
HS 578T breast
  growth: 87.4%
NCI/ADR-RES ovarian
  growth: 96.5%
T-47D breast
  growth: 94.9%
BT-549 breast
  growth: 90.7%
MDA-MB-435 melanoma
  growth: 95.5%
SW-620 colon
  growth: 95.1%
MCF7 breast
  growth: 90.5%
HCT-116 colon
  growth: 98.4%
KM12 colon
  growth: 102%

## O=S(=O)(OCCO)c1ccccc1
RPMI-8226 leukemia
  growth: 103%
OVCAR-8 ovarian
  growth: 90.6%
OVCAR-5 ovarian
  growth: 92%
OVCAR-4 ovarian
  growth: 109%
SK-OV-3 ovarian
  growth: 109%
IGROV1 ovarian
  growth: 113%
OVCAR-3 ovarian
  growth: 112%
HS 578T breast
  growth: 108%
NCI/ADR-RES ovarian
  growth: 102%
BT-549 breast
  growth: 105%
MDA-MB-435 melanoma
  growth: 98.2%
SW-620 colon
  growth: 101%
HCT-116 colon
  growth: 104%
HCC-2998 colon
  growth: 113%
KM12 colon
  growth: 103%

## O=C1/C(=C/c2ccc(Cl)cc2)N=C(c2ccccc2)N1CCc1cccs1
RPMI-8226 leukemia
  growth: 76.1%
OVCAR-8 ovarian
  growth: 36.1%
OVCAR-5 ovarian
  growth: 30.5%
OVCAR-4 ovarian
  growth: 62.1%
SK-OV-3 ovarian
  growth: 105%
IGROV1 ovarian
  growth: 55.3%
OVCAR-3 ovarian
  growth: 79.9%
HS 578T breast
  growth: 67.7%
NCI/ADR-RES ovarian
  growth: 56.7%
T-47D breast
  growth: 97.7%
BT-549 breast
  growth: 59.8%
MDA-MB-435 melanoma
  growth: 53.2%
SW-620 colon
  growth: 51.3%
MCF7 breast
  growth: 15.7%
HCT-116 colon
  growth: 28.5%
HCC-2998 colon
  growth: 25.4%
KM12 colon
  growth: 99.2%

## O=C1/C(=C/c2ccccc2F)CNC/C1=C\c1ccccc1F
RPMI-8226 leukemia
  growth: -27.8% (active)
OVCAR-8 ovarian
  growth: 2.92% (active)
OVCAR-5 ovarian
  growth: -41.3% (active)
OVCAR-4 ovarian
  growth: 6.6% (active)
SK-OV-3 ovarian
  growth: -45.1% (active)
IGROV1 ovarian
  growth: -6.61% (active)
OVCAR-3 ovarian
  growth: -68.6% (active)
HS 578T breast
  growth: 24.5%
NCI/ADR-RES ovarian
  growth: 10.9%
T-47D breast
  growth: 9.26% (active)
MDA-MB-435 melanoma
  growth: -56.7% (active)
SW-620 colon
  growth: -49.8% (active)
MCF7 breast
  growth: -47% (active)
HCT-116 colon
  growth: -81.8% (active)
HCC-2998 colon
  growth: -89.2% (active)
KM12 colon
  growth: -80.1% (active)

## COc1ccc(/C=C2\SC(=O)N(CN3CCN(c4cc5c(cc4F)c(=O)c(C(=O)O)cn5C4CC4)CC3)C2=O)cc1
RPMI-8226 leukemia
  growth: 99.9%
OVCAR-8 ovarian
  growth: 98.5%
OVCAR-5 ovarian
  growth: 108%
OVCAR-4 ovarian
  growth: 104%
IGROV1 ovarian
  growth: 113%
OVCAR-3 ovarian
  growth: 110%
HS 578T breast
  growth: 108%
NCI/ADR-RES ovarian
  growth: 103%
BT-549 breast
  growth: 86.4%
MDA-MB-435 melanoma
  growth: 98%
SW-620 colon
  growth: 99.8%
MCF7 breast
  growth: 95.2%
HCT-116 colon
  growth: 85.7%
HCC-2998 colon
  growth: 104%
KM12 colon
  growth: 103%

## CCOC(=O)c1cc2c(n(C)c1=O)-c1cnn(-c3ccc(OC)cc3)c1CC2
RPMI-8226 leukemia
  growth: 89.1%
OVCAR-8 ovarian
  growth: 93.8%
OVCAR-5 ovarian
  growth: 95.2%
OVCAR-4 ovarian
  growth: 106%
SK-OV-3 ovarian
  growth: 108%
IGROV1 ovarian
  growth: 115%
OVCAR-3 ovarian
  growth: 107%
HS 578T breast
  growth: 119%
T-47D breast
  growth: 82.8%
BT-549 breast
  growth: 101%
SW-620 colon
  growth: 119%
HCT-116 colon
  growth: 108%
HCC-2998 colon
  growth: 120%
KM12 colon
  growth: 112%

## COc1cccc(C2CC(=O)Nc3cc4c(cc32)CCC4)c1OC (centres undefined)
RPMI-8226 leukemia
  growth: 50.6%
OVCAR-8 ovarian
  growth: 84.9%
OVCAR-5 ovarian
  growth: 99.5%
OVCAR-4 ovarian
  growth: 76.2%
SK-OV-3 ovarian
  growth: 44.5%
IGROV1 ovarian
  growth: 57%
OVCAR-3 ovarian
  growth: 46.1%
HS 578T breast
  growth: 67.7%
NCI/ADR-RES ovarian
  growth: 42.1%
T-47D breast
  growth: 57.1%
BT-549 breast
  growth: 62.3%
MDA-MB-435 melanoma
  growth: -56.5% (active)
SW-620 colon
  growth: 29.3%
MCF7 breast
  growth: 29.3%
HCT-116 colon
  growth: 57.7%
KM12 colon
  growth: 28.5%

## O=C(Nc1nc2ccccc2[nH]1)C(=O)Nc1nc2ccccc2[nH]1
RPMI-8226 leukemia
  growth: 90.8%
OVCAR-8 ovarian
  growth: 102%
OVCAR-5 ovarian
  growth: 88.6%
OVCAR-4 ovarian
  growth: 96.3%
SK-OV-3 ovarian
  growth: 108%
IGROV1 ovarian
  growth: 81.9%
OVCAR-3 ovarian
  growth: 101%
HS 578T breast
  growth: 105%
T-47D breast
  growth: 95.4%
BT-549 breast
  growth: 108%
MDA-MB-435 melanoma
  growth: 101%
SW-620 colon
  growth: 102%
HCT-116 colon
  growth: 103%
HCC-2998 colon
  growth: 107%
KM12 colon
  growth: 101%

## CC1=CN2C(=NC3=C(CCCC/C3=C\c3ccccc3)C2c2ccccc2)S1 (centres undefined)
RPMI-8226 leukemia
  growth: 112%
OVCAR-8 ovarian
  growth: 102%
OVCAR-5 ovarian
  growth: 106%
OVCAR-4 ovarian
  growth: 95.8%
SK-OV-3 ovarian
  growth: 88.5%
IGROV1 ovarian
  growth: 97.9%
OVCAR-3 ovarian
  growth: 110%
HS 578T breast
  growth: 92.8%
T-47D breast
  growth: 91%
BT-549 breast
  growth: 108%
MDA-MB-435 melanoma
  growth: 99.6%
SW-620 colon
  growth: 103%
MCF7 breast
  growth: 94.6%
HCT-116 colon
  growth: 97.6%
HCC-2998 colon
  growth: 103%
KM12 colon
  growth: 100%

## O=C(CCc1nnc2sc(-c3ccccc3)nn12)c1nc2ccccc2[nH]1
RPMI-8226 leukemia
  growth: 83%
OVCAR-8 ovarian
  growth: 97.2%
OVCAR-5 ovarian
  growth: 116%
OVCAR-4 ovarian
  growth: 98.7%
SK-OV-3 ovarian
  growth: 107%
IGROV1 ovarian
  growth: 96.8%
OVCAR-3 ovarian
  growth: 116%
HS 578T breast
  growth: 102%
NCI/ADR-RES ovarian
  growth: 92.5%
T-47D breast
  growth: 80.3%
BT-549 breast
  growth: 98.4%
MDA-MB-435 melanoma
  growth: 94.8%
SW-620 colon
  growth: 123%
MCF7 breast
  growth: 87%
HCT-116 colon
  growth: 72.2%
HCC-2998 colon
  growth: 104%
KM12 colon
  growth: 100%

## CC(=O)Nc1ccc(S(=O)(=O)N/N=C\c2ccc(Cl)c(Cl)c2)cc1
RPMI-8226 leukemia
  growth: 92.5%
OVCAR-8 ovarian
  growth: 103%
OVCAR-5 ovarian
  growth: 108%
OVCAR-4 ovarian
  growth: 113%
SK-OV-3 ovarian
  growth: 105%
OVCAR-3 ovarian
  growth: 111%
HS 578T breast
  growth: 103%
NCI/ADR-RES ovarian
  growth: 103%
T-47D breast
  growth: 86.7%
BT-549 breast
  growth: 99.7%
SW-620 colon
  growth: 99.7%
MCF7 breast
  growth: 95.6%
HCT-116 colon
  growth: 101%
KM12 colon
  growth: 107%

## Cc1nc2cc(Nc3nc(NCCO)nc(Nc4ccc(F)cc4)n3)ccc2n1Cc1ccccc1
RPMI-8226 leukemia
  growth: 14.2%
OVCAR-8 ovarian
  growth: 80%
OVCAR-5 ovarian
  growth: 114%
OVCAR-4 ovarian
  growth: 95.3%
SK-OV-3 ovarian
  growth: 105%
IGROV1 ovarian
  growth: 88.9%
OVCAR-3 ovarian
  growth: 90.2%
HS 578T breast
  growth: 107%
NCI/ADR-RES ovarian
  growth: 97.7%
T-47D breast
  growth: 65.3%
BT-549 breast
  growth: 101%
MDA-MB-435 melanoma
  growth: 91.6%
SW-620 colon
  growth: 109%
MCF7 breast
  growth: 91.3%
HCT-116 colon
  growth: 76.5%
HCC-2998 colon
  growth: 106%
KM12 colon
  growth: 80.3%

## Nc1c(Br)cc(Br)cc1-c1n[nH]c(=O)[nH]c1=O
RPMI-8226 leukemia
  growth: 99.6%
OVCAR-8 ovarian
  growth: 105%
OVCAR-5 ovarian
  growth: 97.2%
OVCAR-4 ovarian
  growth: 98.5%
SK-OV-3 ovarian
  growth: 93.4%
IGROV1 ovarian
  growth: 105%
OVCAR-3 ovarian
  growth: 113%
HS 578T breast
  growth: 78.3%
NCI/ADR-RES ovarian
  growth: 103%
T-47D breast
  growth: 103%
BT-549 breast
  growth: 101%
MDA-MB-435 melanoma
  growth: 99.2%
SW-620 colon
  growth: 96.9%
HCT-116 colon
  growth: 107%
HCC-2998 colon
  growth: 111%
KM12 colon
  growth: 99.8%

## COc1ccc(/C=C(\C#N)c2ccc(OC)cc2)cc1
RPMI-8226 leukemia
  growth: 55.8%
OVCAR-8 ovarian
  growth: 81.9%
OVCAR-5 ovarian
  growth: 85.1%
OVCAR-4 ovarian
  growth: 81.8%
SK-OV-3 ovarian
  growth: 74.9%
OVCAR-3 ovarian
  growth: 62.6%
HS 578T breast
  growth: 86.3%
NCI/ADR-RES ovarian
  growth: 4% (active)
T-47D breast
  growth: 47.4%
BT-549 breast
  growth: 95%
MDA-MB-435 melanoma
  growth: 2.31% (active)
SW-620 colon
  growth: 38.6%
MCF7 breast
  growth: 36.8%
HCT-116 colon
  growth: 55.4%
KM12 colon
  growth: 28.4%

## COc1cc(-c2nc(Nc3nc4ccccc4[nH]3)nc(N)c2C#N)cc(OC)c1OC
RPMI-8226 leukemia
  growth: 69.8%
OVCAR-8 ovarian
  growth: 79.6%
OVCAR-5 ovarian
  growth: 101%
OVCAR-4 ovarian
  growth: 72.8%
SK-OV-3 ovarian
  growth: 52.6%
IGROV1 ovarian
  growth: 43%
OVCAR-3 ovarian
  growth: 15.1%
NCI/ADR-RES ovarian
  growth: 97.9%
T-47D breast
  growth: 57.8%
BT-549 breast
  growth: 71.3%
MDA-MB-435 melanoma
  growth: 14.5%
MCF7 breast
  growth: 30.9%
HCT-116 colon
  growth: 43.3%
HCC-2998 colon
  growth: 81.2%
KM12 colon
  growth: 36.6%
